# Out of some 370,000 compounds screened, about 660 (0.18%) were called active. This is one part of a sample in which actives are shown more often than they occur. Values without a mark were called inactive. Cut-off read from the data, not from the text of the source: active = inhibition above about 11%; inactive = the rest.
# Target: 1-phosphatidylinositol 4,5-bisphosphate phosphodiesterase beta-3 (Homo sapiens) (UniProt Q01970)
# Assay: phospholipase C beta3 enzyme inhibition – biochemical, fluorescence, primary screen (AID 720704);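 note: 0% = median of compound wells on plate and 100% = full blocker control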
# Conditions: Purified PLC-beta3, fluorogenic substrate, at 12.2 µM, stronger effect = higher value
# Chain of 1-phosphatidylinositol 4,5-bisphosphate phosphodiesterase beta-3 (Homo sapiens) (Q01970 whole entry, looked up): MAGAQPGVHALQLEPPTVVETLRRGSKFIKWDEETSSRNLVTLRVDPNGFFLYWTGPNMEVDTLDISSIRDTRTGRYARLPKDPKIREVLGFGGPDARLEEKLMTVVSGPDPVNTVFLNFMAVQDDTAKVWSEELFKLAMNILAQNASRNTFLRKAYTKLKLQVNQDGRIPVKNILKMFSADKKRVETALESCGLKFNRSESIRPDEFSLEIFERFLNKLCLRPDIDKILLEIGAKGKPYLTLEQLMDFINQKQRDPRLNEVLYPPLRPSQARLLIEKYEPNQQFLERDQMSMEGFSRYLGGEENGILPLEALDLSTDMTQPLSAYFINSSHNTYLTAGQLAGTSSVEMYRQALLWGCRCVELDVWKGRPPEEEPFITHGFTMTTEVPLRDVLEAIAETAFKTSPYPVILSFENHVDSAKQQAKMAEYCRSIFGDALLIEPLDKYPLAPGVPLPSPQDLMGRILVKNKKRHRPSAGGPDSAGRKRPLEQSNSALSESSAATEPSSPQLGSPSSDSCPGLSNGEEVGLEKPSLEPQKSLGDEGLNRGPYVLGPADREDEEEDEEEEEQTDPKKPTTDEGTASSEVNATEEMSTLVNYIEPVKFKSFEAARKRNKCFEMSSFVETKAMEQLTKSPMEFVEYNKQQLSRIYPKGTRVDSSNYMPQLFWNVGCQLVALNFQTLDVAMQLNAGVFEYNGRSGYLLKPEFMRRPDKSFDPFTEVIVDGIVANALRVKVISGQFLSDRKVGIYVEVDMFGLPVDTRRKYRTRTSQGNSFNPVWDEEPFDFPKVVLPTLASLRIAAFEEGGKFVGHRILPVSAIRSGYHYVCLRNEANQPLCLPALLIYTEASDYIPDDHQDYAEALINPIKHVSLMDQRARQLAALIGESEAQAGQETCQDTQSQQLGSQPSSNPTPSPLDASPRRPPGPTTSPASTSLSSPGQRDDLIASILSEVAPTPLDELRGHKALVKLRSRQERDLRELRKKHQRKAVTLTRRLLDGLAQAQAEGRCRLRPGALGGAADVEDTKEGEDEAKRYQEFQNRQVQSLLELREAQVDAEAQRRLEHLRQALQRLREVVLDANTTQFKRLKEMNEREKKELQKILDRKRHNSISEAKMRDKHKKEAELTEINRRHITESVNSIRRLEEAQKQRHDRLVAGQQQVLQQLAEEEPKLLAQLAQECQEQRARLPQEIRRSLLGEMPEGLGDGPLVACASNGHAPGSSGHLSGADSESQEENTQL
row,Compound,inhibition
1,Cc1ccc(C)c(NC(=O)c2ccc(OC(=O)c3ccco3)cc2)c1,-2.18%
2,COc1ccc(NC(=O)C[C@H]2C(=O)N(CCc3ccccc3)C[C@@H]2C)cc1,4.39%
3,O=C(NCCSc1ncc(-c2ccccc2)[nH]1)c1ccco1,-6.81%
4,CC1(C)CN(CCc2ccccc2)C(=O)[C@H]1CC(=O)Nc1ccc(Br)cc1,1.65%
5,Cc1ccc(S(=O)(=O)N2CCC(C(=O)OCC(=O)N(C)c3ccccc3)CC2)cc1C,-0.47%
6,Nc1ccn(CC(=O)N2CCN(c3ccccn3)CC2)c(=O)n1,-1.87%
7,Cc1ccc(/C=N/NC(=O)CSc2nc3ccccc3o2)cc1,11.3% (active)
8,CCCCNC(=O)C1CCCNC1=O (stereo unspecified),1.97%
9,O=C(CSc1nc2ccccc2o1)N1CCN(c2ccc(Cl)cc2)CC1,-0.03%
10,Fc1ccc(CNCc2ccc(Br)cc2)cc1,1.89%
11,CCOc1c(Br)cc(/C=C2\C(=O)N(CCC#N)N=C2C)cc1OC,13.5% (active)
12,CCOCCCNC(=O)C1(O)c2cc(Br)ccc2NC(=O)N1c1ccc(C)c(C)c1 (stereo unspecified),0.25%
13,CCOc1ccc(C(=O)NCCCN2CCCC2=O)cc1,2.32%
14,Cc1cc(C(=O)N2CCC(C(=O)O)CC2)c(C(F)(F)F)o1,-3.87%
15,CC(C)Cn1c(SCC(=O)Nc2ccc(Cl)cc2F)nc(O)cc1=O,-1.44%
16,O=C(NCc1ccccc1Cl)C(=O)NCC1CCCN1S(=O)(=O)c1cccs1 (stereo unspecified),-11.5%
17,Nn1c(SCC(=O)N2c3ccccc3Sc3ccccc32)nnc1-c1n[nH]c2c1CCC2,-2.4%
18,CCCOc1cccc(C(=O)Nc2ccccc2C(=O)N2CCN(C)CC2)c1,-3.82%
19,O=C(Nc1ccccc1C(F)(F)F)N1CCCC1c1cccnc1 (stereo unspecified),-8.96%
20,CCOc1ccccc1NC(=O)c1cccnc1,12.6% (active)
21,Cc1ccsc1C(=O)N[C@@H](C)c1nnc2ccccn12,-1.93%
22,COC(=O)CN1C(=O)C(O)=C(C(C)=O)C1c1ccc([N+](=O)[O-])cc1 (stereo unspecified),13.8% (active)
23,CCOC(=O)C1C(c2ccc(OC)c(OC)c2)c2c([nH][nH]c2=O)CC1(C)O (stereo unspecified),-7.78%

row,Compound,inhibition
1,O=C(COC(=O)c1ccc(F)c(S(=O)(=O)N2CCOCC2)c1)NCc1ccc2c(c1)OCO2,-5.58%
2,CC1=CC(=O)C=CC1(C)C(Cl)(Cl)Cl (stereo unspecified),0.48%
3,CCC1CCCCN1C(=O)CSc1nc2c(c(=O)n(C)c(=O)n2C)n1C (stereo unspecified),-1.77%
4,O=C(CSc1nc2ccccc2o1)N1c2ccccc2Sc2ccc(Cl)cc21,-0.49%
5,Cc1ccccc1N1CCN(C2CCCN(C(=O)c3cn4c(C)cccc4n3)C2)CC1 (stereo unspecified),-10.2%
6,Cc1ccc(C2CC(c3cccc(NS(C)(=O)=O)c3)=NN2S(C)(=O)=O)cc1 (stereo unspecified),0.24%
7,COc1ccc(C(N)c2csc(NC(=O)Nc3cccc(C(F)(F)F)c3)n2)cc1 (stereo unspecified),11.1% (active)
8,CN(C(=O)c1cccc(NC(=O)Cc2cccc([N+](=O)[O-])c2)c1)C1CCCCC1,11.2% (active)
9,Cc1cc(NC(=O)CSCc2ccccc2C)no1,-0.65%
10,Cc1cccc(OCc2nnc(SCc3nc4cc(C(F)(F)F)ccc4c(=O)[nH]3)o2)c1,-14.6%
11,O=C(COc1ccc(Cl)cc1)N1CCN(c2cccc(C(F)(F)F)c2)CC1,13.8% (active)
12,Cc1cc(C)c2nc(SCC(=O)N(C)C3CCS(=O)(=O)C3)cc(C)c2c1 (stereo unspecified),2.26%
13,O=C(C[C@H]1C(=O)N(c2ccc(F)c(F)c2)C[C@@H]1Cc1ccccc1)Nc1ccccc1,12.1% (active)
14,Cc1nc(Nc2ccccc2C)c2cnn(C)c2n1,13.1% (active)
15,Cc1cc(NC(=O)[C@H](C)NC(=O)c2ccco2)ccc1Br,-1.12%
16,O=CN1CCN(C(=O)c2ccc3c(c2)OCO3)CC1,-2.96%
17,CCOc1ccc(S(=O)(=O)Nc2ccncc2)c(C)c1C,1.51%
18,CCSc1sc(CC)cc1C=O,-0.46%
19,CC(=O)c1c(C)[nH]c(C(=O)N2CCN(S(=O)(=O)c3ccc(F)c(F)c3)CC2)c1C,-2.62%
20,COC(=O)c1ccccc1-n1cc(COC(=O)NCCc2ccccc2)nn1,-1.19%
21,CC1=C(C(=O)N2CCOCC2)CC(CC(=O)NCc2cccc3ccccc23)C(=O)N1CCC1=CCCCC1 (stereo unspecified),3.78%
22,COc1ccc(CC(NC(C)=O)C(=O)NC2CCN(C(=O)c3ccc(OC)c(OC)c3)CC2)cc1OC (stereo unspecified),2.51%
23,O=C(NC1CC1)C1CCCN(C(=O)NC2CCCCC2)C1 (stereo unspecified),-7.45%

# Reference: PubChem BioAssay AID720704 (The Scripps Research Institute Molecular Screening Center, 2013)
